Compounds with a hit are over-represented: about 1.1% of the library has one in this group of screens.
TNF necrop inh – inhibitors of TNF-alpha induced necroptosis in Jurkat FADD-/- cells | Jurkat FADD-/- TNF necroptosis rescue, ATP luminescence, 24 h; 0 = TNF only, 100 = no-TNF cells | 220,000 compounds, 0.068% hits | activation (protection from cell death), % at 10 µM;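 active means activation, meaning protection from cell death, of at least 50% relative to plate controls; inactive means activation below 50%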;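 further: necroptosis triggered by 40 ng/mL TNF-alpha added together with compound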
L929 necroptosis – blocks zVAD induced death of L929 cells. L929 zVAD necroptosis rescue, ATP luminescence, 24 h; with zVAD 60 µM. viability rescue, % at 10 µM. 220,000 compounds, 0.38% hits;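 active means activation, scaled between plate controls, above about 75%, limit read from the data; inactive means activation under that limit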;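 further: 0% = zVAD with DMSO and 100% = DMSO alone without zVAD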
Calb FLC – affects C. albicans growth with fluconazole. C. albicans CaCi-2 (fluconazole-resistant clinical isolate) + fluconazole, Alamar Blue growth, 48 h. growth inhibition, % (test concentration not listed). 300,000 compounds, 0.57% hits;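 active means growth inhibition above about 58% in most replicates, limit read from the data, passing the limit was not always enough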;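 further: all wells also contain fluconazole at 8 µg/ml as a sub-toxic cotreatment; 0% = median of DMSO wells and 100% = median of geldanamycin control wells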
HIF act – HIF pathway transcriptional activation; U2OS HRE-luciferase reporter, luminescence; normalized: DMSO 0%, desferrioxamine 100%; activation, % at 7.5 µM (by protocol); 300,000 compounds, 0.32% hits;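 active means mean activation of at least 10% of the iron chelator positive control signal, with at least half of replicates also reaching 10%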
The depositor's hits bear a star; ? = inconclusive; / = not tested or not shown; + = active, no number.

SMILES	TNF necrop inh	L929 necroptosis	Calb FLC	HIF act
COc1ccc(CCNC(=O)CC(NC(=O)c2ccccc2Cl)c2ccccc2)cc1 (centres undefined)	3.1	0.9	-12.8	46.3*
CN1/C(=C\C(=O)C[n+]2ccc(C(=O)c3ccccc3)cc2)C(C)(C)c2ccccc21	-7.1	-0.9	98.2*	-0.4
COc1cc([N+](=O)[O-])cc(/C=N/N(CCC#N)C(C)=O)c1O	0.1	0.8	-19.7	-0.2
Cc1cc(C)cc(NS(=O)(=O)c2ccc3c(c2)C(C)(C)C(=O)N3C)c1	/	/	-5.7	-0.4
CC(=O)SC(C[N+](=O)[O-])c1cn(C(C)=O)c2ccccc12 (centres undefined)	13.8	0.7	111.6*	0.9
N/C(=N\OC(=O)c1cccs1)c1ccc(Cl)cc1	-0.9	0.0	1.7	12.1*
CC(CC(=O)O)CC(=O)Nc1cc([N+](=O)[O-])ccc1O (centres undefined)	-0.4	1.3	-11.2	-0.1
Cc1cc(=O)[nH]c(N/N=C/c2ccccn2)n1	-9.6	61.5	3.5	40.0*
Cc1cc(=O)[nH]c(N/N=C/c2cccc(Br)c2)n1	/	/	17.7	1.4
CCCOc1ccc(C(=O)NNC(=S)NC(C)=O)cc1	-14.2	-0.1	102.3*	0.3
Cn1c(N)c(C(=O)CSc2ccc3c(c2)OCCO3)c(=O)n(C)c1=O	-5.2	-0.1	-5.2	1.1
ON=C1c2cc(OCCN3CCCCC3)ccc2-c2ccc(OCCN3CCCCC3)cc21	/	/	26.7	16.2*
CCc1cc(C(=O)NNC(=S)Nc2cc(C)ccc2C)cs1	-0.4	-0.5	99.1*	1.3
CCOc1ccccc1NC(=O)C(=O)N/N=C/c1cc(Br)ccc1O	-11.7	64.6	108.4*	4.7
CC(C)(C)c1ccc(Cc2n[nH]c(=S)[nH]c2=O)cc1	/	/	78.1*	-0.5
O=C(Nc1ccc(S(=O)(=O)N2CCOCC2)cc1)C1CC(=O)N(c2ccc(F)cc2)C1 (centres undefined)	/	/	-2.0	0.4
Cc1cc(NC(=O)C(C)SCC(=O)Nc2ccccc2OC(F)F)no1 (centres undefined)	/	/	5.9	-0.3
O=C1CC(c2ccccc2)CC(=NCCO)/C1=C(\O)CCCN1C(=O)c2ccccc2C1=O (centres undefined)	0.6	-0.6	64.1*	0.9
COc1ccc(-c2cc(C)no2)cc1S(=O)(=O)N(C)c1cccc(C)c1	/	/	92.3*	-0.8
S=C(Nc1ccc2cn[nH]c2c1)Nc1ccccc1Cl	-2.8	1.1	-1.8	10.6*
O=C(N/N=C/c1cc(Br)ccc1OC(=O)c1ccc(Br)cc1)c1ccncc1	/	/	?	19.3*
CN(CC(=O)Nc1ccc(F)cc1)C(=O)COC(=O)CSc1ccc(F)cc1	/	/	-2.8	0.1
CCN(CC)c1ccc(N=Cc2ccccc2[N+](=O)[O-])cc1	-1.1	-0.2	11.8	-1.2
CCN1CCN(c2nc3c(c(=O)[nH]c(=O)n3C)n2Cc2ccccc2)CC1	/	/	-6.8	-1.2
S=c1[nH]cnc2sc(-c3ccccc3)cc12	-1.2	0.1	-28.1	-23.4
SMILES	TNF necrop inh	L929 necroptosis	Calb FLC	HIF act
Cc1onc(-c2ccccc2)c1C(=O)NC(=S)NNC(=O)c1cccnc1	1.1	0.6	100.4*	-0.7
CC(NC(=O)C12CC3CC(CC(O)(C3)C1)C2)c1ccc(Cl)cc1Cl (centres undefined)	/	/	4.3	16.0*
COc1ccc(C(=O)NNC(=O)OC(C)(C)C)cc1	0.9	-0.1	2.2	0.6
CCCn1c(SC(C)C(=O)NCC2CCCO2)nc2sc(CC)cc2c1=O (centres undefined)	/	/	6.8	-0.1
O=C(Nc1ccc(Cl)cc1)Nc1nnc(SCc2ccc(Cl)cc2)s1	-1.7	10.5	-9.6	-0.5
S=C(Nc1ccc2cn[nH]c2c1)Nc1ccc(Cl)cc1Cl	-6.9	-0.6	24.5	4.2
Cc1ccc(-c2csc3nc4c5ccccc5c(NCCCN(C)C)nn4c(=O)c23)cc1	-17.3	-4.6	77.9*	-7.7
CCOc1ccnc2c1c(=O)n(Cc1cc(OC)cc(OC)c1)c(=O)n2C	/	/	-2.3	-0.3
Oc1c(I)cc(Cl)c2cccnc12	-3.1	2.2	/	-0.2
CCCN(C(=O)/C=C/c1ccco1)c1c(N)n(Cc2ccccc2)c(=O)[nH]c1=O	-0.3	-0.5	-3.2	0.0
CCN(CC)c1ccc(N=Cc2ccc([N+](=O)[O-])o2)cc1	-5.2	0.4	90.7*	1.5
Cc1ccc(N(C(C)C(=O)N2CCOCC2)S(C)(=O)=O)cc1C (centres undefined)	0.4	4.3	-3.5	0.0
Nc1ccc(Oc2cccc(Oc3ccc(N)cc3)c2)cc1	-3.5	0.0	116.1*	-3.4
O=c1cc(C(F)(F)F)[nH]c(=S)n1-c1ccccc1	/	/	18.0	-0.3
NC(=S)N=Nc1c(O)n(Cc2ccccc2)c2ccccc12	1.0	1.6	-9.6	-0.1
CCC(=O)Nc1cc(SCCO)cc([N+](=O)[O-])c1	-1.8	-0.5	-6.5	-0.3
CC1CCCCC1NC(=O)COCc1cc(-c2cccs2)on1 (centres undefined)	/	/	-5.7	-0.1
Cn1c(N2CCOCC2)c(/C=N/O)c2ccccc21	-0.1	1.5	-39.7	0.1
CCCCCc1ccc(OCCC[n+]2ccccc2)c(CCCCC)c1	-22.2	2.2	66.9	-0.9
O=C(Nc1nnc(-c2ccccn2)o1)c1ccc(Br)cc1	-0.6	0.4	97.5*	0.1
CCOC(=O)c1cc2sccc2n1CC(=O)N1CCCC1	-3.1	-0.6	106.3*	-0.5
COc1cc(/C=C2/SC(=O)NC2=O)ccc1OC(=O)c1ccco1	/	/	-0.7	1.0
Oc1cccc2ccc(Nc3ccccn3)nc12	-29.1	12.0	103.0*	-8.0
Cc1ccc(-c2nc3ccccc3nc2NN)cc1	-2.7	1.5	0.1	17.7*
COc1ccc(N/N=C(\C#N)C(N)=O)cc1	1.6	0.9	-0.7	-0.2
SMILES	TNF necrop inh	L929 necroptosis	Calb FLC	HIF act
CC(C)(C)c1cc(C(=O)N2CCN(c3ncccn3)CC2)ccn1	-1.6	-0.4	-4.6	881.6*
COC(=O)c1cc(S(=O)(=O)N2CCN(c3ccc(C(C)=O)cc3)CC2)c[nH]1	/	/	-9.2	-0.2
O=c1oc2ccccc2c(O)c1Cc1cc(Cl)c2cccnc2c1O	0.8	1.1	84.3*	0.2
CCOC(=O)/C(N=Nc1ccc(F)cc1)=C(/O)c1ccc([N+](=O)[O-])cc1	0.2	-0.1	3.9	14.0*
NC(=O)c1c(NC(=O)c2ccco2)sc2c1CCC2	0.7	72.5	92.0*	1.7
Cc1cc(C)n(-c2nc(NCCN(C)C)c3c4c(sc3n2)CCCC4)n1	-30.0	-2.4	79.7*	-2.8
C=CCOc1nc(-c2ccccc2Cl)nc2ccccc12	-0.2	0.0	-1.1	63.5*
Cc1cc(OCC(=O)NNC(=S)NC(=O)c2cccs2)ccc1Cl	/	/	103.8*	/
N/C(=N\OC(=O)Cc1cccs1)c1ccccc1	-1.8	-0.2	21.1	+
CC(C)(C)C(=O)NC(=S)NNC(=O)c1ccncc1	-1.1	0.9	-22.6	-0.2
Oc1[nH]c2ccccc2c1C=Nc1ccc2c(c1)OCO2	-1.4	74.2	12.8	2.6
C(=N\Nc1ccc2ccccc2n1)/c1ccc2c(c1)OCCO2	0.8	1.2	-8.3	-7.2
S=C(N/N=C/c1cccc2ccccc12)Nc1cccc(Cl)c1	-0.5	0.4	-5.6	219.8*
CC1=C(C(N)=O)C(c2ccc(C)o2)C(C(N)=O)=C(C)N1	-1.9	0.0	70.8*	-0.4
Cc1sc(N2C(=O)C3C(C2=O)[C@H]2C=C[C@@H]3C2)c(C#N)c1C (some centres undefined)	-0.6	-0.1	0.7	-1.3
